Assay results reported in PubChem BioAssay AID686978 (National Center for Advancing Translational Sciences (NCATS), 2013).
The whole screen tested about 420,000 compounds, of which about 64,000 (15%) were called active. Roughly 27% stayed inconclusive and do not appear here. These entries were drawn from the full list. Values without a mark were called inactive. Calls come from the whole dose curve; as a rule, active = well fitted inhibition curve with a large enough effect; inconclusive = small, poorly fitted or top-dose-only effect; inactive = flat fitted curve, though single readings scatter.
% is set by controls: 0 for no effect and ±100 for the full control effect; potency is the fitted concentration of half-maximal effect.

Test: qHTS for Inhibitors of human tyrosyl-DNA phosphodiesterase 1 (TDP1): qHTS in cells in absence of CPT; note: nearly all actives have a fitted effect of over 55% in size
Conditions: DT40 Tdp1-/- hTDP1 cells, no CPT, ATP luminescence, 48 h; activity change, negative = growth inhibition: at 46.2 µM (top of the series)
How it was run: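 DT40 Tdp1-/-;hTDP1 cells, no CPT (DMSO vehicle only), 400 cells/well; compounds pin-transferred; ≥48 hr, 37 °C; CellTiter-Glo 30 min RT dark, luminescence read.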
In the case of O=[N+]([O-])c1ccccc1NCc1ccccc1Cl, the “activity change, negative = growth inhibition” value is reported as -17%. For Cc1ncn(C23CC4CC(CC(O)(C4)C2)C3)n1, the “activity change, negative = growth inhibition” value was 11.2%. In the case of O=C(COC(=O)Cn1[nH]c(=O)c2ccccc2c1=O)Nc1ncc(Cl)cc1Cl, the “activity change, negative = growth inhibition” value is reported as -3.18%. For O=C(CCNC(=O)c1ccc(Br)cc1)Nc1cccc(S(=O)(=O)N2CCCCC2)c1, the Potency was 18.4 µM (active). For Cc1ccc(SC(=O)COc2ccc(C)c(C)c2)cc1, the “activity change, negative = growth inhibition” value was -15.4%. In the case of Cc1ccc(-c2noc(CCC(N)=O)n2)cc1, the “activity change, negative = growth inhibition” value is reported as -15.8%. In the case of O=C1Cc2cc(S(=O)(=O)Nc3ccc(OC(F)(F)F)cc3)cc3c2N1CCC3, the Potency is reported as 18.4 µM (active). For CCCCc1nnc(NC(=O)CSc2nc(N)cc(=O)[nH]2)s1, the “activity change, negative = growth inhibition” value was -5.73%. In the case of CCOC(=O)CSc1nnc(NC(=O)c2cccc(S(=O)(=O)N3CCCC3)c2)s1, the “activity change, negative = growth inhibition” value is reported as 13.6%. In the case of Cc1ccc2nc(CN3CCN(S(=O)(=O)c4ccc(C)c(C)c4)CC3)oc2c1, the “activity change, negative = growth inhibition” value is reported as -19.3%. For CCC(=O)c1ccc(OCC(O)CN2CC(C)OC(C)C2)cc1 (stereo not given), the “activity change, negative = growth inhibition” value was -7.45%. With Nc1nonc1-n1nnc(C(=O)N/N=C\c2ccncc2)c1CN1CCCCC1 the “activity change, negative = growth inhibition” value was -5.18%. In the case of CCOc1ccc(CNC(=O)C2CCC(=O)N2C2CCCC2)cc1OC (stereo not given), the “activity change, negative = growth inhibition” value is reported as -16.4%. For CC(=O)c1ccc(NC(=O)CCc2nc(-c3ccc(C)cc3)no2)cc1, the Potency was 16.4 µM (active). For CC(C)CN1CC(C)C(=O)N(c2ccccc2)C1=S (stereo not given), the “activity change, negative = growth inhibition” value was -12.7%. In the case of COc1ccccc1/C=N\Nc1cc(C)nc(-n2nc(C)cc2C)n1, the Potency is reported as 5.17 µM (active). With Cc1nn(C)c(Oc2ccccc2)c1[N+](=O)[O-] the “activity change, negative = growth inhibition” value was -2.02%. In the case of Cc1ccc2c(C)c(C(=O)N(C)Cc3ccncn3)oc2c1C, the “activity change, negative = growth inhibition” value is reported as 15.4%. With CCCCNc1nc2c(c(=O)n(C)c(=O)n2C)n1Cc1cccc(OC)c1 the Potency was 1.84 µM (active). In the case of CCN(CC)C(=O)CSc1nnc(CNc2ccc(F)cc2)n1Cc1ccco1, the “activity change, negative = growth inhibition” value is reported as 0.469%. With O=C(CCN1C(=O)c2ccccc2C1=O)NCCCn1ccnc1 the “activity change, negative = growth inhibition” value was -7.45%. In the case of CC1CCCCC1NC(=O)CSc1nnc(-c2ccncc2)n1CCCN(C)C (stereo not given), the “activity change, negative = growth inhibition” value is reported as -2.07%. With Cc1ccc(N(Cc2cc3ccccc3[nH]c2=O)C(=O)c2cccs2)cc1 the Potency was 14.6 µM (active). With CCOC(=O)CCCNC(=O)CN1C(=O)NC(CCc2ccccc2)C1=O (stereo not given) the “activity change, negative = growth inhibition” value was 1.07%. For CCN(CCCNC(=O)Cn1ncc2c([nH]c3ccccc32)c1=O)c1cccc(C)c1, the “activity change, negative = growth inhibition” value was -22.4%. In the case of C=CCSc1nnc(NC(=O)c2ccc(NC(C)=O)cc2)s1, the “activity change, negative = growth inhibition” value is reported as 0.0104%. For Cc1ccc(OCC(=O)Nc2ccc(-c3nnc(-c4ccco4)o3)cc2)cc1, the “activity change, negative = growth inhibition” value was -26.1%. In the case of CC12CCC(C(=O)N3CCN(c4ncccn4)CC3)(c3nc4ccccc4nc31)C2(C)C (stereo not given), the Potency is reported as 23.1 µM (active). In the case of CN(CC(O)COc1ccc(S(=O)(=O)N2CCOCC2)cc1Cl)C1CCCCC1 (stereo not given), the “activity change, negative = growth inhibition” value is reported as -2.06%. For COc1ccc(/C=N/N=C2/C(=O)Nc3ccccc32)cc1O, the “activity change, negative = growth inhibition” value was -21.8%. With CC1(c2nnc(-c3ccncc3)o2)CC(c2cccnc2)=NO1 (stereo not given) the “activity change, negative = growth inhibition” value was -1.46%. With O=C(Nc1ccc(F)cc1)N1CCN(c2ccc(F)cc2)CC1 the “activity change, negative = growth inhibition” value was -1.59%. With CCCCNC(=O)C[C@@H]1C[C@@]2(C(=O)OCC)CCC=C2N(Cc2ccco2)C1=O the “activity change, negative = growth inhibition” value was -10.6%. With CCOC(=O)Cc1csc(NC(NC(=O)OCC)(C(F)(F)F)C(F)(F)F)n1 the “activity change, negative = growth inhibition” value was -14.5%. In the case of Cc1ccc(-n2c(-c3ccc(Cl)cc3)n[nH]c2=S)cc1, the “activity change, negative = growth inhibition” value is reported as -8.56%. With CCCN1Cc2cccc(C(=O)NCc3ccccc3)c2C1=O the “activity change, negative = growth inhibition” value was -3.84%. For Nc1cc2c(cc1Br)-c1ccc(F)cc1C2=O, the “activity change, negative = growth inhibition” value was -10.1%. In the case of CC(=O)CSc1nc(CCc2ccccc2)c(C#N)c(=O)[nH]1, the “activity change, negative = growth inhibition” value is reported as -5.37%. With Cc1ccc(C(=O)NCC(=O)OCc2nnc(-c3ccccc3)o2)cc1 the “activity change, negative = growth inhibition” value was 10.3%. For COc1ccc(S(=O)(=O)N2CCOCC2)cc1NC(=O)COc1ccccc1, the “activity change, negative = growth inhibition” value was -24.6%. In the case of Cc1cc(N2CCN(c3ccc(F)cc3)CC2)n2ncnc2n1, the Potency is reported as 16.4 µM (active). With CCOc1ccc(CN2CCN(Cc3ccon3)CC2CCO)cc1 (stereo not given) the “activity change, negative = growth inhibition” value was -4.58%. In the case of O=C(COC(=O)c1ncc(Cl)c(Cl)c1Cl)NCc1cccs1, the “activity change, negative = growth inhibition” value is reported as 9.23%. For O=C(NCCCN1CCCC1=O)c1cccc(S(=O)(=O)NCc2ccccc2)c1, the “activity change, negative = growth inhibition” value was 12.8%. In the case of COc1ccc(OCC(=O)NCCc2ccc(S(N)(=O)=O)cc2)cc1, the “activity change, negative = growth inhibition” value is reported as 0.22%. For CC(NC(=O)Nc1ccc2c(c1)OCO2)c1ccncc1 (stereo not given), the “activity change, negative = growth inhibition” value was 1.21%. In the case of Cc1nn(C(C)(C)C)c(OC(=O)CC(C)C)c1S(=O)(=O)c1ccccc1, the “activity change, negative = growth inhibition” value is reported as -26.5%. For Cc1c(NC(=O)CN2C(=O)C(=O)N(Cc3ccccc3)C2=O)c(=O)n(-c2ccccc2)n1C, the “activity change, negative = growth inhibition” value was 7.02%. For COc1ccc(-n2c(CNC(=O)c3cc(C(F)(F)F)ccc3Cl)nnc2SC)cc1, the “activity change, negative = growth inhibition” value was -15.9%. For Cc1cc2oc3ccc(NCCC4CCCN4C)cc3c(=O)c2cc1C (stereo not given), the Potency was 16.4 µM (active). In the case of O=S(=O)(NC(=S)Nc1ccccc1)c1ccc(F)cc1, the “activity change, negative = growth inhibition” value is reported as -14.4%. In the case of O=C(COC(=O)/C=C/c1ccc(OC(F)F)cc1)NC1CCCCC1, the “activity change, negative = growth inhibition” value is reported as -11%. For CSCCC(NC(=O)COc1ccccc1)C(=O)OCCOc1ccc(Br)cc1 (stereo not given), the “activity change, negative = growth inhibition” value was -13.5%. In the case of COc1ccc(CCNC(=O)CSc2nnc(-c3cccc(F)c3)o2)cc1OC, the “activity change, negative = growth inhibition” value is reported as -4.14%. For CC(NCc1nc2ccccc2n1C)C12CC3CC(CC(C3)C1)C2 (stereo not given), the Potency was 23.1 µM (active). In the case of COc1ccccc1-c1cc(C(F)(F)F)nc(S(=O)(=O)CCCC(=O)Nc2cc(C)ccc2O)n1, the “activity change, negative = growth inhibition” value is reported as -16.7%. With O=C(Cn1nc([N+](=O)[O-])nc1Br)NC1CCCCC1 the “activity change, negative = growth inhibition” value was -0.17%. With O=C(NCCCN1CCOCC1)c1ccccc1NS(=O)(=O)c1ccc(F)cc1 the “activity change, negative = growth inhibition” value was -3.35%. For Cc1cc(C)nc(N/N=C/c2ccc([N+](=O)[O-])o2)n1, the Potency was 16.4 µM (active). In the case of CCOc1ccc(-n2c(SCC(=O)Nc3ccc(OC)cc3)nc3sc4c(c3c2=O)CCN(C)C4)cc1, the “activity change, negative = growth inhibition” value is reported as -11.7%. With Cc1cnc(C(=O)N2CCCC(N3CCN(c4ccccc4F)CC3)C2)cn1 (stereo not given) the “activity change, negative = growth inhibition” value was -24.2%. With Cc1cccc(N2CCN(C(=O)CCSCc3ccccc3F)CC2)c1C the Potency was 20.6 µM (active). For CCN(CC)C(=O)CSc1nnc(C2CCCCC2)o1, the “activity change, negative = growth inhibition” value was 0.286%. With CCOC(=O)C(C)n1cnc2c(nnn2-c2ccc(F)cc2)c1=O (stereo not given) the “activity change, negative = growth inhibition” value was -10.3%. In the case of O=C(NCCS(=O)(=O)NCc1ccc(F)cc1)c1ccccc1, the “activity change, negative = growth inhibition” value is reported as -11.1%. With CC(C)CCNc1nc(N2CCCC2)c2c(c1C#N)CCN(C)C2 the Potency was 23.1 µM (active). In the case of CC(C)(O)C1=C[N+](=O)CC=C1, the “activity change, negative = growth inhibition” value is reported as -3.03%. For COc1cc(C(CC(=O)NCCC(C)C)N2Cc3ccccc3C2=O)cc(OC)c1OC (stereo not given), the “activity change, negative = growth inhibition” value was -26.2%. For C/C(=N\NC(=O)Cc1ccccc1[N+](=O)[O-])c1cccnc1, the “activity change, negative = growth inhibition” value was 6.28%. For CC(=O)Nc1ccc(NC(=O)COC(=O)C2CCC(C(C)(C)C)CC2)cc1 (stereo not given), the “activity change, negative = growth inhibition” value was -10.4%.
